Out of some 52,000 compounds screened, about 1,700 (3.3%) were called active. The full list was thinned out, with actives kept by preference. Values without a mark were called inactive. Rule as the data show it: active = survival mostly below about 52% (no sharp cut-off); inactive = mostly above about 56%.

The test system of this test is Wild type. The experiment in a line: growth inhibition of S. aureus wild type versus tarO mutant, primary screen, teichoic acid synthesis inhibitors, RN4220, OD600 (AID 463173). The note with it: S. aureus RN4220 wild type/DeltatarO growth, OD600, 18 h, hits give low values, screened at 18.75 µg/mL (by protocol).
Regarding `CSc1nc2sc3c(c2c(=O)n1-c1ccc(C)cc1)CCCC3`, the survival was 51%.

For `CCc1ccc(/C=C(/C#N)c2nc(-c3ccc(C)cc3)cs2)cc1`, the survival was -2% (active).

Consider `COc1ccc(Cl)cc1NC(=O)Cn1nnc(C(=O)NCc2ccc3c(c2)OCO3)c1N`, for which the survival is 81%.

Consider `Cc1ccc(Cn2cc(S(=O)(=O)c3ccccc3)c(=O)c3cc(F)c(N4CCOCC4)cc32)cc1`, for which the survival was 58%.

For `Cc1ccc(Nc2ncnc3c2nc2n3CCCC2)c(Br)c1`, the survival was 111%.

As for `Cc1ccc(C)c(N2CCN(S(=O)(=O)c3cc(-c4cc(C)no4)ccc3C)CC2)c1`, the survival is 73%.

Turning to `Cc1ccc(N2CCN(c3nc4ccc(C(=O)c5ccccc5)cc4n4cnnc34)CC2)c(C)c1`, the survival was 72%.

With `CCCCCn1c(CCCNC(=O)c2ccccc2OC)nc2ccccc21`, the survival is 68%.

Turning to `O=C(Nc1cccc(C(F)(F)F)c1)c1cc(-c2ccc(Cl)s2)nc2ccccc12`, the survival is 100%.

Consider `Cc1ccc(C2=NN(CC(=O)NCCCN(CC(C)C)CC(C)C)C(=O)CC2)cc1`, for which the survival is 84%.

`CCN(CC)C(=O)c1sc(NC(=O)C2c3ccccc3Oc3ccccc32)c(C(=O)OC(C)C)c1C`: the survival is 8% (active).

`C=Cc1ccc(Cn2c(C(=O)OC)cc3sc(C)cc32)cc1`: the survival was 0% (active).

`CCc1ccc(-n2c(N3CCN(c4cccc(C)c4C)CC3)nc3ccccc3c2=O)cc1`: the survival was 81%.

Turning to `CSc1ccccc1NC(=O)C1=CC(c2ccc3c(c2)OCO3)=NS(=O)(=O)N1C`, the survival is 87%.

In the case of `CCc1ccc(S(=O)(=O)Nc2cc3c(cc2N2CCOCC2)n(C)c(=O)c(=O)n3C)cc1`, the survival was 1% (active).

As for `Cc1nc(SCC(=O)OC(C)(C)C)c2c3c(sc2n1)CCCC3`, the survival is 15% (active).

Turning to `COc1ccc(CC(=O)Nc2ccc(-c3nc4ccccc4s3)c(C)c2)cc1`, the survival is 69%.

On to `COc1ccc(NC(=O)CSc2nc(-c3ccc(OC)cc3)cc(=O)[nH]2)cc1`, for which the survival is 148%.

With `COc1ccc(-c2cc(C(F)(F)F)nc(NCCc3ccccc3)n2)cc1OC`, the survival was 81%.

Turning to `CCCN(C(=O)C(C)C)c1nnc(-c2cc(OC)c(OC)c(OC)c2)s1`, the survival was 120%.

Turning to `Cc1ccc(N2CC(NC(=O)CCc3ccccc3)CC2=O)cc1` (centres undefined), the survival is -3% (active).

For the molecule `CC(CNC(=O)c1cc2cc(S(=O)(=O)N3CCCCC3)ccc2n1C)c1ccccc1` (centres undefined), the survival is 55%.

On to `COc1ccccc1Nc1ncnc2c1nc1n2CCCCC1`, for which the survival is 133%.

Turning to `NC(=O)c1ccccc1NC(=O)CSc1nc(N)cc(=O)[nH]1`, the survival was 111%.

Take `Cc1ccc(C(=O)NCC(c2ccco2)S(=O)(=O)c2ccc(Cl)cc2)cc1C` (centres undefined): the survival was 14% (active).

Take `CCOc1ccccc1N(C)C(=O)c1cc2c(s1)-c1ccccc1OC2`: the survival is 13% (active).

Regarding `CCC(C)NC(=O)CCC(=O)N1Cc2ccccc2Oc2ncccc21` (centres undefined), the survival was 121%.

As for `COc1ccc(Cn2c(SCC(=O)N3CCN(c4ccc(F)cc4)CC3)nc3ccccc32)cc1`, the survival was 45%.

Take `COc1cc(NS(=O)(=O)c2cnc(N)nc2)cc(OC)c1`: the survival is 64%.

As for `COc1ccc(OC(C)C(=O)NCc2nc(-c3cccc(C)c3)no2)cc1` (centres undefined), the survival was 87%.

With `CCCCN(C)C(=O)c1ccc2c(c1)N(Cc1cccc(Cl)c1)C(=O)c1ccccc1S2=O` (centres undefined), the survival was 124%.

On to `O=C(OCc1cc(=O)n2nc(C3CCCCC3)sc2n1)c1ccccc1Cl`, for which the survival was 59%.

Consider `Cc1cccc(-c2noc(CN(C(C)C)S(=O)(=O)c3ccc(Br)cc3)n2)c1`, for which the survival was 72%.

As for `COC(=O)c1cc2sc(C)cc2n1Cc1ccccc1`, the survival is 83%.

With `Cc1ccc(Nc2ncccc2C(=O)NC2CCCCC2)cc1`, the survival is 110%.

As for `COc1ccc(-c2nnc(SCC(=O)NCCC(C)C)nc2-c2ccc(OC)c(OC)c2)cc1OC`, the survival was 71%.

In the case of `Cc1ccc(C)c(OCCn2c(C3CC(=O)N(Cc4ccc(F)cc4)C3)nc3ccccc32)c1` (centres undefined), the survival was -16% (active).

For `CCC(=O)C1=C(c2ccc(F)cc2)N(C(=O)CC)n2c(nnc2-c2ccc(OC)cc2)S1`, the survival was 53%.

As for `CC1CCN(CC(=O)N2CCN(c3ccccc3)CC2)CC1`, the survival is 106%.

In the case of `O=C(NCc1ccc(Cl)cc1)c1cc2c(s1)-c1ccccc1SC2`, the survival was 62%.

As for `O=C(CCc1ccccc1)NCc1nc2cccnc2n1Cc1ccc(F)cc1`, the survival was -6% (active).

In the case of `Cc1cc(C)cc(Nc2cc(C)nc3nc(-c4ccco4)nn23)c1`, the survival is 78%.

With `Cc1cc(C)cc(NS(=O)(=O)c2ccc3[nH]cc(C(=O)N(C)Cc4ccccc4)c(=O)c3c2)c1`, the survival is 111%.

With `Cc1ccccc1C(=O)Nc1cccc(-c2cn3cccnc3n2)c1`, the survival was 105%.

With `CCc1cccc(NC(=O)CSc2ncc3c(n2)-c2ccc(Cl)cc2N(Cc2ccccc2)S3(=O)=O)c1`, the survival was 101%.

On to `CCCn1c(COc2cccc(C)c2)nc2ccccc21`, for which the survival was 25% (active).

With `CSc1ccc(CCNC(=O)c2cnn(-c3ccccc3)c2-n2cccc2)cc1`, the survival is 9% (active).

Take `CC1(C)Oc2ccc(C(=O)N3CCCC3)cc2N(CC(=O)N2CCCCC2)C1=O`: the survival is 101%.

For `COc1ccc(NC(=O)c2cc3c(=O)n(Cc4ccco4)ccc3nc2C)c(OC)c1`, the survival was 88%.

Consider `Cc1ccc(S(=O)Cc2nc(-c3ccc(C(=O)NCc4cccc(C)c4)cc3)oc2C)cc1` (centres undefined), for which the survival is 99%.

As to `Fc1cccc(NCc2cccn2-c2nnc(N3CCOCC3)s2)c1`, the survival is 77%.

Regarding `CCOc1ccc(-c2ncccc2O)cc1`, the survival was 106%.

As for `COc1ccc(-c2cc(C(=O)Oc3ccc(C)cc3)c3ccccc3n2)cc1`, the survival is 4% (active).

In the case of `O=[N+]([O-])c1ccc(S(=O)(=O)NCc2nc3cccnc3n2Cc2ccccc2Cl)cc1`, the survival was 74%.

On to `CCOCCCn1c(=N)c(S(=O)(=O)c2ccc(C)cc2)cc2c(=O)n3cccc(C)c3nc21`, for which the survival was 77%.

As to `O=C(Nc1ccc(C(=O)OCc2cc(=O)n3nc(C4CC4)sc3n2)cc1)c1ccccc1`, the survival was 70%.

`COc1ccc(NC(=O)Cn2c(=O)n(-c3ccccc3)c(=O)c3ccc(C(=O)NCc4ccc5c(c4)OCO5)cc32)cc1`: the survival is 154%.

Regarding `Cc1cccc(N2CCN(C(=O)c3cccn4c(=O)c5cc(Cl)ccc5nc34)CC2C)c1` (centres undefined), the survival was 65%.

On to `CCOc1ccc(CC(=O)NCCc2sc3nc(-c4ccc(F)cc4)nn3c2C)cc1`, for which the survival was 71%.

As to `COc1ccc(-c2nc(CSc3nnc(C)n4c3cc3oc(C)cc34)c(C)o2)cc1OC`, the survival is 89%.

Take `CCn1c(N2CCN(C(=O)Nc3ccc(Cl)c(C(F)(F)F)c3)CC2)nc2ccccc21`: the survival was 0% (active).

Regarding `CCc1ccccc1NC(=O)CSc1nnc(CC)c(CC)n1`, the survival was 74%.

Take `CCc1ccccc1NC(=O)Cn1nnc(C(=O)Nc2ccc(OC)c(OC)c2)c1N`: the survival was 76%.

For the molecule `CC(=O)c1ccc(S(=O)(=O)N2CCn3cccc3C2c2ccc(F)c(F)c2)cc1` (centres undefined), the survival is 68%.

On to `CCCOc1ccc(Cn2c(=O)sc3ccccc32)cc1`, for which the survival is -4% (active).

With `CCOc1ccccc1Nc1ncnc2c1cnn2-c1ccc(C)cc1`, the survival was 76%.

With `COc1cc(NC(=O)Cn2nc(C(F)(F)F)c3c2CCCC3)c(OC)cc1Cl`, the survival was 87%.

As for `CCn1c2ccccc2c2cc(CN3CCN(Cc4ccc(Cl)cc4)CC3)ccc21`, the survival was -2% (active).

In the case of `Cn1c(=O)cc(OCC(=O)NCc2ccc(F)cc2Cl)c2ccccc21`, the survival is 117%.

Take `CCc1nnc(SCc2c(F)cccc2Cl)c2cc3sccc3n12`: the survival was 88%.

As to `CCS(=O)(=O)c1ccccc1C(=O)Nc1ccc(-c2nc3ccccc3s2)cc1`, the survival is 77%.

As to `COC(=O)C1=C(C)N(c2ccc(N(C)C)cc2)C(C)=C(C(=O)OC)C1c1ccccc1`, the survival is 101%.

Take `COc1ccc(NC(=O)CN2C(=O)CC(c3ccc(C)c(C)c3)=Nc3ccccc32)cc1OC`: the survival is 76%.

As for `CCOc1ccc(Nc2ncnc3c2cnn3-c2ccc(F)cc2)cc1`, the survival was 60%.

As to `Cc1ccc(C)c(NC(=O)N2CCC(CN3CCOCC3)CC2)c1`, the survival was 135%.

On to `COc1ccc(NC(=O)c2oc3ccccc3c2NC(=O)Cc2cccs2)cc1`, for which the survival is 90%.

On to `Cc1nn(C)c2c1c(-c1ccccc1)cc(=O)n2CC(=O)NC(C)C`, for which the survival was 70%.

With `COc1ccc(CNC(=O)c2cc(-c3ccc(C)c(C)c3)n[nH]2)cc1`, the survival was 67%.

`COc1ccc(F)cc1S(=O)(=O)NCC(c1ccco1)S(=O)(=O)c1cccs1` (centres undefined): the survival was 81%.

Take `O=C(Nc1ccc2nn(-c3ccccc3)nc2c1)c1cc2ccccc2o1`: the survival was 80%.

Take `COc1ccc(-c2cc(C(F)(F)F)nc(NCc3ccc(Cl)cc3)n2)cc1`: the survival is -3% (active).

On to `Cc1ccc(Cl)cc1NC(=O)C(NS(=O)(=O)c1ccc2c(c1)CCC(=O)N2)c1ccccc1` (centres undefined), for which the survival was 70%.

For the molecule `Fc1ccc(-n2ncc3c(NCCC4=CCCCC4)ncnc32)cc1`, the survival was 59%.

Consider `Cc1ccc(CCNC(=O)c2cc3c(=O)n(C)c4ccccc4c3n2C)cc1`, for which the survival is 80%.

Consider `CCN1CCN(C(c2ccccc2F)c2c(O)cc(C)n(CCOC)c2=O)CC1` (centres undefined), for which the survival was 45%.

Consider `COc1ccc(-c2nnc(SCC(=O)Oc3cc(C)ccc3C)o2)cc1`, for which the survival was 86%.

As for `COc1cccc(-c2nc(CS(=O)(=O)CC(=O)NCc3cccc(Cl)c3)c(C)o2)c1`, the survival was 82%.

As to `CC(C)(C)c1ccc(OCc2nc3ccccc3n2CCOc2ccccc2)cc1`, the survival was 7% (active).

Consider `CCOC(=O)c1cccc(NC(=O)CCCn2c(C)c3cnn(-c4ccccc4)c(=O)c3c2C)c1`, for which the survival was 77%.

Consider `CCOC(=O)c1c(Nc2ccc(C)cc2)nnc(-c2ccccc2)c1-c1ccccc1`, for which the survival is 2% (active).

Regarding `Cc1ccc(Nc2c(-c3ccccc3O)nc3ccc(Br)cn23)cc1`, the survival was 101%.

For `COc1ccc(-c2noc(CC(=O)N(C)c3cccc(C)c3)n2)cc1`, the survival is 83%.

`CCn1c2ccccc2c2cc(CN3CCN(Cc4ccco4)CC3)ccc21`: the survival is 104%.

Take `COc1ccc(Cn2nnnc2CN2CCC(NC(=O)c3cccc(OC)c3)CC2)cc1`: the survival was 115%.

Turning to `CCCC(=O)N(c1ccc2oc3c(c2c1)CCCC3)S(=O)(=O)c1cc(C)ccc1C`, the survival is 61%.

In the case of `Cc1cccc(NC(=O)CN2C(=O)C(c3ccc(F)cc3)=NC23CCCCCC3)c1C`, the survival was 73%.

In the case of `COc1ccccc1NC(=O)c1cnn(-c2ccccc2)c1-n1cccc1`, the survival was 99%.

As to `CCOC(=O)c1ccc(NC(=O)CSc2ccc(-c3ccccn3)nn2)cc1`, the survival is 90%.

With `CSc1ccc(CCNC(=O)c2c(C)oc3ncn(C)c(=O)c23)cc1`, the survival is -4% (active).

For the origin of these results see PubChem BioAssay AID463173 (ICCB-Longwood Screening Facility, Harvard Medical School, 2010).
